Where a chain is given by its changes, count along the chain named. The full ranking holds about 16,000 sequences; the median of “ka relative to ugcaugu” is about 0.0091, and the highest 2% start at about 0.032. The list comes from a sample in which the highest values are over-represented; it also holds similar and randomly drawn sequences.
T1: RBFOX1 RRM (Homo sapiens, UniProt Q9NWB1 109-208)
T1 sequence: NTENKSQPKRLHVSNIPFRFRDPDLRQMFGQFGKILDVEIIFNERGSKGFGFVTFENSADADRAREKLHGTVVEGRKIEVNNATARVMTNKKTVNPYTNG

B1: AAAGAGU (DNA:RNA)
RNA: GGGAGACCGGAAUUCAGAUUGUCCAAAGAGUUUAAAUCCCGUCGUAGCCACCA
DNA 1: CAATCTGAATTCCGGTCTCCC
DNA 2: TGGTGGCTACGACGGGATT
B2: AGUGGCG (DNA:RNA)
RNA: B1 RNA with A26G, A27U, A29G, G30C, U31G
DNA 1: CAATCTGAATTCCGGTCTCCC
DNA 2: TGGTGGCTACGACGGGATT
B3: CUCUGUC (DNA:RNA)
RNA: GGGAGACCGGAAUUCAGAUUGUCCCUCUGUCUUAAAUCCCGUCGUAGCCACCA
DNA 1: CAATCTGAATTCCGGTCTCCC
DNA 2: TGGTGGCTACGACGGGATT
B4: GUGCGCC (DNA:RNA)
RNA: B3 RNA with C25G, C27G, U28C, U30C
DNA 1: CAATCTGAATTCCGGTCTCCC
DNA 2: TGGTGGCTACGACGGGATT
B5: CUUACGG (DNA:RNA)
RNA: B3 RNA with C27U, U28A, G29C, U30G, C31G
DNA 1: CAATCTGAATTCCGGTCTCCC
DNA 2: TGGTGGCTACGACGGGATT
B6: UGGGGGU (DNA:RNA)
RNA: B1 RNA with A25U, A26G, A27G, A29G
DNA 1: CAATCTGAATTCCGGTCTCCC
DNA 2: TGGTGGCTACGACGGGATT
B7: UGGGGUU (DNA:RNA)
RNA: B1 RNA with A25U, A26G, A27G, A29G, G30U
DNA 1: CAATCTGAATTCCGGTCTCCC
DNA 2: TGGTGGCTACGACGGGATT
B8: UGGUUGG (DNA:RNA)
RNA: B1 RNA with A25U, A26G, A27G, G28U, A29U, U31G
DNA 1: CAATCTGAATTCCGGTCTCCC
DNA 2: TGGTGGCTACGACGGGATT
B9: CGGUUGC (DNA:RNA)
RNA: B3 RNA with U26G, C27G, G29U, U30G
DNA 1: CAATCTGAATTCCGGTCTCCC
DNA 2: TGGTGGCTACGACGGGATT
B10: CUGGGGU (DNA:RNA)
RNA: B1 RNA with A25C, A26U, A27G, A29G
DNA 1: CAATCTGAATTCCGGTCTCCC
DNA 2: TGGTGGCTACGACGGGATT
B11: UGGUUGC (DNA:RNA)
RNA: B3 RNA with C25U, U26G, C27G, G29U, U30G
DNA 1: CAATCTGAATTCCGGTCTCCC
DNA 2: TGGTGGCTACGACGGGATT

Target: T1, RBFOX1 RRM
Test: EMSA; HiTS-Eq, 1 nM pool, 10 min; buffer printed only for the single-RNA assays: 10 mM Tris pH 7.5, 150 mM NaCl, 3.4 mM EDTA, 0.001% NP-40, 30 C
Conditions: tags: His6 N-terminal (pET28a); label: 5' 32P
How it was run: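 Purified RbFox RRM, wild type or mutant, was incubated for 10 min in 50 µL with 1 nM of a 5′-radiolabelled RNA pool carrying 7 randomized nucleotides, whose flanks were annealed to DNA oligonucleotides, over a series of increasing protein concentrations. Unbound RNA was resolved on 8% native PAGE, cut out, reverse-transcribed, barcoded by PCR and sequenced on an Illumina HiSeq 2500. Relative association constants were derived from changes in read counts for each RNA species versus the control reaction and normalised to the cognate motif.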

Binder	binding signal
B1	0.00527 KA relative to UGCAUGU
B2	0.0184 KA relative to UGCAUGU
B3	0.00978 KA relative to UGCAUGU
B4	0.0184 KA relative to UGCAUGU
B5	0.00764 KA relative to UGCAUGU
B6	0.0229 KA relative to UGCAUGU
B7	0.036 KA relative to UGCAUGU
B8	0.0294 KA relative to UGCAUGU
B9	0.0256 KA relative to UGCAUGU
B10	0.018 KA relative to UGCAUGU
B11	0.0455 KA relative to UGCAUGU

— PMC9911399, “Two distinct binding modes provide the RNA-binding protein RbFox with extraordinary sequence specificity”
